Drawing on PubChem BioAssay (EPA / NIEHS), this text covers outcome and AC50 for 21 compounds.

Where “and” joins values, the source holds several entries; their conditions need not be identical. Identical values can stand only once. Results filed as inconclusive are left out. A structure can be active in one record and inactive in another. Calls of active or inactive are those of the source. The calls were made as follows: active = hit-call score of the fitted dose curve at least 0.9, where 1 is the maximum; inconclusive = response in the unintended direction; inactive = score below 0.9.

Experiment [1] addresses Cellular tumor antigen p53 (Homo sapiens) (UniProt P04637). Description: TOX21_p53_BLA_p3_ratio: Tox21 HCT-116 p53 Agonism Beta-lactamase Assay, Ratio, Phase 3 (AID 2283596). The essentials:
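HCT116 p53-bla cells (4000/well) given compound in DMSO (217-fold dilution) after 5 h, incubated 16 h at 37C. CCF4-AM substrate 2 h at room temperature; 460/530 nm emission ratio, gain fitted against DMSO.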

For experiment [2] the target is unchanged. Nature of the experiment: TOX21_p53_BLA_p5_ratio: Tox21 HCT-116 p53 Agonism Beta-lactamase Assay, Ratio, Phase 5 (AID 2283599). The essentials:
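HCT-116 p53-bla cells (4000/well) plated 5 h, dosed with compound (217-fold DMSO dilution) for 16 h at 37 C; CCF4-AM substrate 2 h at room temperature. Activity is the 460/530 nm emission ratio (405 nm excitation), fitted in gain-of-signal direction versus DMSO.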

The nature of experiment [3]: ATG_XTT_Cytotoxicity: Cytotoxicity Assessment in the Attagene TRANS-FACTORIAL HepG2 Assay (AID 2283584).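 As to AC50: cells exposed to compound for 24 h before reading; active means loss of viability signal versus DMSO baseline.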 The essentials:
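Viability endpoint from XTT after 24 h chemical exposure of reporter-transfected human HepG2 liver cells; signal loss fitted relative to DMSO negative control.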

Experiment [4] in a line: TOX21_p53_BLA_p2_viability: Viability Assessment in the Tox21 HCT-116 p53 Agonism Beta-lactamase Assay, Phase 2 (AID 2283591).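 Also: compound exposure lasted 16 h at 37 °C; actives lower the ATP signal meaning cytotoxicity.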 The essentials: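 HCT116 p53-bla cells, 4000/well, dosed after 5 h plating (217-fold dilution of DMSO stocks) and incubated 16 h at 37C. Viability taken as cellular ATP by CellTiter-Glo luminescence after 30 min RT; signal loss marks cytotoxicity.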

Experiment [5] addresses Cellular tumor antigen p53 (Homo sapiens) (UniProt P04637). Nature of the experiment: TOX21_p53_BLA_p2_ratio: Tox21 HCT-116 p53 Agonism Beta-lactamase Assay, Ratio, Phase 2 (AID 2283592). The essentials:
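Gain-of-signal p53 agonism was scored from the beta-lactamase FRET ratio (460/530 nm, 405 nm excitation) in HCT116 cells treated 16 h at 37C, 5% CO2, with DMSO serving as negative control and baseline.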

Experiment [6] is described as follows: TOX21_p53_BLA_p5_viability: Viability Assessment in the Tox21 HCT-116 p53 Agonism Beta-lactamase Assay, Phase 5 (AID 2283600). The essentials: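 After the 460/530 nm beta-lactamase measurement, the wells received an ATP-detection luciferase reagent; signal was read 30 min later at RT. Compound treatment lasted 16 h on cells pre-incubated 5 h post-seeding.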

Experiment [7] addresses Cellular tumor antigen p53 (Homo sapiens) (UniProt P04637). Nature of the experiment: TOX21_p53_BLA_p4_ratio: Tox21 HCT-116 p53 Agonism Beta-lactamase Assay, Ratio, Phase 4 (AID 2283601). The essentials:
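HCT-116 p53 beta-lactamase reporter cells (4000/well) preincubated 5 h, then compound (217-fold dilution of DMSO stock) for 16 h at 37C. CCF4-AM substrate added 2 h at room temperature; 460/530 nm emission ratio fitted upward versus DMSO.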

A short description of experiment [8]: TOX21_p53_BLA_p3_viability: Viability Assessment in the Tox21 HCT-116 p53 Agonism Beta-lactamase Assay, Phase 3 (AID 2283593).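 Also: cells exposed to compound for 16 h before reading.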 The essentials:
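HCT116 cells, 4000/well, dosed 5 h after plating by pin transfer (217-fold dilution from DMSO stock) and incubated 16 h at 37C, 5% CO2. Viability read as ATP luminescence with CellTiter-Glo after 30 min at room temperature.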

Experiment [9] in a line: TOX21_p53_BLA_p4_viability: Viability Assessment in the Tox21 HCT-116 p53 Agonism Beta-lactamase Assay, Phase 4 (AID 2283597).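 Also: hits lower the luminescence signal meaning cytotoxicity.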 The essentials: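 Following a 16 h exposure at 37C, the treated HCT116 wells were first read for the FRET ratio. They were then lysed with CellTiter-Glo, and ATP luminescence was recorded after 30 min at room temperature.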

Chain of Cellular tumor antigen p53 (Homo sapiens) (P04637 whole entry, looked up): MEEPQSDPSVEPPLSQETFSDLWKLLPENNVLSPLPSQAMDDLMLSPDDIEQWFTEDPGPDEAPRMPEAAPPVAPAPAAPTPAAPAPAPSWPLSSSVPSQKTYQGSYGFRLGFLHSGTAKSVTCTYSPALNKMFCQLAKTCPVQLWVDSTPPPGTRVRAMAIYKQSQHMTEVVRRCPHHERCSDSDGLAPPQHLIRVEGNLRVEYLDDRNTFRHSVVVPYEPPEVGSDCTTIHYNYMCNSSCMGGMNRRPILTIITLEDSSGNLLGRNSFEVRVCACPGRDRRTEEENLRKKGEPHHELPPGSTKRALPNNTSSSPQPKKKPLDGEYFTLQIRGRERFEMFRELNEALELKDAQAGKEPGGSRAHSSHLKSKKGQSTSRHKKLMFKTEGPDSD

With `CCCCCCC(C)(C)C(=O)O`, the result in experiment [1] and in experiment [2] was inactive.
In the case of `NCc1cccc(CN)c1`, the outcome in experiment [3], in experiment [4], in [5], in experiment [1], in [6] and in experiment [7] was inactive.
Regarding `CCC(C)c1nccnc1OC` (configuration not stated), the outcome in experiment [3], in experiment [5] and in experiment [7] was inactive.
In the case of `OCC1CCC(CO)CC1` (configuration not stated), the compound was classed as inactive in experiment [3], in [4], in [5], in experiment [2], in [6] and in experiment [7].
One may read the AC50 as the concentration at which the activity in the assay is half-maximal. With `O=C1c2ccccc2C(=O)c2c(O)c(O)cc(O)c21`, the result in [3], in experiment [4], in experiment [1], in experiment [2] and in [6] was inactive. In addition, the values for the AC50 in [5] and in experiment [7] were 42.8 µM (active) and 50.1 µM (active), respectively.
`CCCC=O`: the compound was called inactive in experiment [3], in [4], in experiment [2] and in [6].
On to `COCN(COC)c1nc(N(COC)COC)nc(N(COC)COC)n1`, for which the result in experiment [4], in experiment [5], in experiment [1], in experiment [2] and in experiment [6] was inactive.
As for `NC(=NCCCCCCN=C(N)/N=C(\N)Nc1ccc(Cl)cc1)/N=C(\N)Nc1ccc(Cl)cc1`, the AC50 in experiment [3] is 31.6 µM (active); in [5], 59.8 µM (active) [middle of 4 runs]; in experiment [1], 72.6 µM (active) [middle of 4 runs]; in experiment [2] it was 79.6 µM (active) [middle of 4 runs]; in [7], 71.4 µM (active) [middle of 5 runs]. The outcome in [5], in experiment [1] and in [2] was inactive.
On to `O=C(O)c1cccc(C(=O)O)n1`, for which the outcome in experiment [5], in [8], in experiment [1], in experiment [2], in [6] and in experiment [7] was inactive.
As for `CCC(=O)C=Cc1ccc(OC)cc1`, the result in experiment [5], in [8], in experiment [1], in experiment [9], in experiment [2] and in experiment [6] was inactive. Also, in [7], the result was inactive.
Turning to `CCOC(=O)CN[C@@H](C(=O)N1CC[C@H]1C(=O)NCc1ccc(/C(N)=N/O)cc1)C1CCCCC1`, the outcome in experiment [3], in [5], in experiment [8], in experiment [1], in [9] and in [6] was inactive. In addition, the outcome in [7] was inactive.
As to `CCOCCOCC`, the compound was called inactive in [4], in experiment [8], in [1], in experiment [9], in experiment [2] and in experiment [6].
With `NCCN`, the compound was classed as inactive in experiment [3], in experiment [4], in [5], in experiment [1], in experiment [2] and in [6]. Further, the outcome in experiment [7] was inactive.
Regarding `Clc1ccc(Nc2nnc(Cc3ccncc3)c3ccccc23)cc1`, the compound was called inactive in experiment [3], in [5], in [1], in experiment [2] and in [7].
For `C[C@]12CC[C@@H]3c4ccc(O)cc4CC[C@H]3[C@@H]1C[C@@H](O)[C@@H]2O`, the call in experiment [3], in experiment [5], in [8], in experiment [1], in experiment [2] and in experiment [6] was inactive. The result in experiment [7] was inactive.
In the case of `CC1=NN(c2ccccc2)C(=O)C1`, the call in experiment [4], in experiment [5], in experiment [8], in experiment [1], in experiment [2] and in experiment [6] was inactive. The outcome in experiment [7] was inactive.
On to `CC(=O)CC(C)C`, for which the outcome in experiment [3], in experiment [4], in experiment [5], in experiment [1], in experiment [9] and in [2] was inactive. Moreover, the outcome in [6] and in experiment [7] was inactive.
For `CC(=O)Nc1ccc(S(N)(=O)=O)cc1`, the result in [3], in experiment [4] and in experiment [1] was inactive.
`C=CC(C)(CCC=C(C)C)OC(C)=O` (configuration not stated): the call in [4], in experiment [5], in [8], in experiment [1], in experiment [9] and in experiment [2] was inactive. Also, the result in experiment [7] was inactive.
Take `O=C(c1cc(O)c(O)c(O)c1)c1ccc(O)c(O)c1O`: the compound was classed as inactive in [4], in experiment [8] and in [6]. In addition, the AC50 was 59.5 µM (active) and 61.8 µM (active) in [5]; 60.9 µM (active) and 84.5 µM (active) in experiment [1]; 86.8 µM (active) and 74.6 µM (active) in [2]; 79.2 µM (active) and 49.9 µM (active) in [7].
In the case of `Cc1ccc(S(=O)(=O)O)cc1`, the compound was classed as inactive in experiment [3], in experiment [4], in experiment [8] and in experiment [6].
